Measured values as given in PubChem BioAssay (NCATS).
Records with an inconclusive call do not appear. Active and inactive are the calls of the source. The call rests on the fitted dose curve. Numbered stars: 1 amine (or outer) side, 2 acyl side, 3 side chain; on linkers, the order of the positions; unused ones are H or OH. Bridge positions count the residues as written; N and C are the ends. Square brackets hold non-standard residues; d marks the D form. Peptide text beside a SMILES is read from it. I, II: the chains in the order shown. Actinocin(9to1) = Cc1c2oc3c(C)ccc(C(=O)[*:1])c3nc-2c(C(=O)[*:2])c(N)c1=O; NMeV = CN[C@H](C(=O)O)C(C)C; Sar = CNCC(=O)O

Biological target: Retinoic acid receptor RXR-alpha (Homo sapiens) (UniProt P19793)
Sequence (P19793 whole entry, looked up): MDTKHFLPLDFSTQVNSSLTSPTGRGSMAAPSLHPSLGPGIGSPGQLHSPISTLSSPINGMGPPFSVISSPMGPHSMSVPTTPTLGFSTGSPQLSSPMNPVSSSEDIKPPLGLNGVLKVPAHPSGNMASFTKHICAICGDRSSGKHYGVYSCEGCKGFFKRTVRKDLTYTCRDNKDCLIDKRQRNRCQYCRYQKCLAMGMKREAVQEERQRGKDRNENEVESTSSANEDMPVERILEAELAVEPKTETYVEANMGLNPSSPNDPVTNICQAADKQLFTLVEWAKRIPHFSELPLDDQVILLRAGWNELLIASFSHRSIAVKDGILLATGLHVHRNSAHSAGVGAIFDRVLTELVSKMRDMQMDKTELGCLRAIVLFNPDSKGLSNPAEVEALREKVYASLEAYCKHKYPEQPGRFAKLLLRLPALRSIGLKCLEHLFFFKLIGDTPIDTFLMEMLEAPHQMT
Test: qHTS assay for small molecule agonists of retinoid X receptor alpha signaling (AID 588544)
Conditions: HEK293T RXRa-UAS-bla, beta-lactamase reporter, 18 h; series mostly up to 76.7 µM

| SMILES | outcome |
| --- | --- |
| CC(O)(P(=O)(O)O)P(=O)(O)O | inactive |
| CCCCCCc1ccc(O)cc1O | inactive |
| C=CCc1ccc(O)c(OC)c1 | inactive |
| Cc1cc(=O)n(-c2ccccc2)n1C | inactive |
| O=C1OC(c2ccc(O)cc2)(c2ccc(O)cc2)c2ccccc21 | inactive |
| O=c1ccc2ccccc2o1 | inactive |
| CN(C)/N=N/c1nc[nH]c1C(N)=O | inactive |
| CC(O)C(=O)O (configuration not stated) | inactive |
| O=C(O)CCCCC(=O)O | inactive |
| CC/C(=C(/CC)c1ccc(O)cc1)c1ccc(O)cc1 | inactive |
| CC(C)(Oc1ccc(Cl)cc1)C(=O)O | inactive |
| Nc1ccc(C(=O)O)cc1 | inactive |
| C[C@]12CC[C@@H]3c4ccc(O)cc4CC[C@H]3[C@@H]1CC[C@@H]2O | inactive |
| CN(C)C(=S)SC(=S)N(C)C | inactive |

Biological target: Thyroid hormone receptor beta (Homo sapiens) (UniProt P10828)
Sequence (P10828 whole entry, looked up): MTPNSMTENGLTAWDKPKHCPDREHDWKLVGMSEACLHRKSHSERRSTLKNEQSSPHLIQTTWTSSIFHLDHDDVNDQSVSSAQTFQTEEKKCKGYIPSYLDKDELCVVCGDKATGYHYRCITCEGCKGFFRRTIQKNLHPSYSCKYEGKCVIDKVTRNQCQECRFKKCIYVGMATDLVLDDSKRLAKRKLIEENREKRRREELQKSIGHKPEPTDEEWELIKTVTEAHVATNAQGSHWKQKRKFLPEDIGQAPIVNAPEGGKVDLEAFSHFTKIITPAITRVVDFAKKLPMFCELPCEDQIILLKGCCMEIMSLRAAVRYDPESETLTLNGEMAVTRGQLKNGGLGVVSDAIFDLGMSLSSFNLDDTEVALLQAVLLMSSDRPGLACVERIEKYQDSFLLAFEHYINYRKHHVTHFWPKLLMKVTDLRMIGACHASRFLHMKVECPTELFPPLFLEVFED
Test: qHTS assay for small molecule agonists of thyroid hormone receptor beta signaling (AID 588545)
Conditions: TR-UAS-bla GripTite HEK 293, beta-lactamase ratio, agonist mode, 18 h, percent of T3 response, DMSO as zero; series mostly up to 76.7 µM
Method in brief: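 Agonist activity was read as beta-lactamase CCF4 fluorescence (405 ex, 460/530 em), scaled between DMSO (0%) and 10 nM T3 (100%), then Hill-fitted for EC50 and efficacy. HEK 293 TR-UAS-bla cells in 2% charcoal/dextran FBS medium were exposed 18 h at 37 C.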

| SMILES | outcome |
| --- | --- |
| CC(O)(P(=O)(O)O)P(=O)(O)O | inactive |
| CCCCCCc1ccc(O)cc1O | inactive |
| C[C@H]1C[C@H]2[C@@H]3CCC4=CC(=O)C=C[C@]4(C)[C@@]3(Cl)[C@@H](O)C[C@]2(C)[C@@]1(O)C(=O)CO | inactive |
| NC(=NCCCCCCN=C(N)/N=C(\N)Nc1ccc(Cl)cc1)/N=C(\N)Nc1ccc(Cl)cc1 | inactive |
| C=C(CC)C(=O)c1ccc(OCC(=O)O)c(Cl)c1Cl | inactive |
| COC1=CC(=O)C[C@@H](C)[C@]12Oc1c(Cl)c(OC)cc(OC)c1C2=O | inactive |
| Cc1c2oc3c(C)ccc(C(=O)N[C@@H]4C(=O)N[C@H](C(C)C)C(=O)N5CCC[C@H]5C(=O)N(C)CC(=O)N(C)[C@@H](C(C)C)C(=O)O[C@@H]4C)c3nc-2c(C(=O)N[C@@H]2C(=O)N[C@H](C(C)C)C(=O)N3CCC[C@H]3C(=O)N(C)CC(=O)N(C)[C@@H](C(C)C)C(=O)O[C@@H]2C)c(N)c1=O (I: T[dV]P[Sar][NMeV] / II: T[dV]P[Sar][NMeV]; ester I:1-I:C, II:1-II:C; linker I:N-II:N via Actinocin(9to1)) | inactive |
| O=C1OC(c2ccc(O)cc2)(c2ccc(O)cc2)c2ccccc21 | inactive |
| O=c1ccc2ccccc2o1 | inactive |
| Oc1ccc(O)cc1 | inactive |
| CN(C)/N=N/c1nc[nH]c1C(N)=O | inactive |
| CC(O)C(=O)O (configuration not stated) | inactive |
| CC/C(=C(/CC)c1ccc(O)cc1)c1ccc(O)cc1 | inactive |
| CC(C)(Oc1ccc(Cl)cc1)C(=O)O | inactive |
| Nc1ccc(C(=O)O)cc1 | inactive |
| CN(C)C(=S)SC(=S)N(C)C | inactive |
| COc1cccc2c1C(=O)c1c(O)c3c(c(O)c1C2=O)C[C@@](O)(C(=O)CO)C[C@@H]3O[C@H]1C[C@H](N)[C@H](O)[C@H](C)O1 | inactive |
| Oc1c(I)cc(Cl)c2cccnc12 | inactive |
